In the library only some 2.5% were active in any assay of this set; here they are far more common.
F508del corr: CFTR F508del correction in bronchial cells; activity (quench increase), % at 7.58 µM; hit rate 0.36% among 350,000; CFBE cells, YFP halide quenching; stimulated with forskolin plus potentiator P3; % fluorescence drop versus neutral controls;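 active = mean added fluorescence quench of at least 8% versus neutral control, with both replicates also reaching 8%; inconclusive = only one of the mean or replicate conditions met; inactive = mean below 8% and not both replicates reaching 8%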;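 note: cells transiently co-express mutant CFTR-F508del with the halide-sensitive YFP; corrector assay measuring rescue of mutant channel to the surface after 24 h compound exposure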
FXN GAA850 act: frataxin GAA850 promoter activation | HEK293 lucGAA850 FXN promoter luciferase reporter, 24 h; percent of 10 µM SAHA response | activation, % at 6 µM | hit rate 0.56% among 360,000 | AID 540364;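 active = activation above the average of all compounds screened plus 3 SD, cutoff fixed separately per campaign, cut at about 7.5% in these data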;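 note: 0% = DMSO wells and 100% = 10 µM SAHA wells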
Env fusion inh: HIV envelope-mediated fusion inhibition; HeLa-JRFL Env/CEM21 cell fusion, luciferase; inhibition, % at 12.3 µM; hit rate 1.1% among 360,000; AID 651610;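 active = mean replicate inhibition score of at least 50 and every replicate individually at or above 50; inconclusive = only one of the two criteria met; inactive = mean below 50 and not all replicates reaching 50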;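 note: 0% = plate neutral controls and 100% = maraviroc near 300 nM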
PAX8 inh HTS: inhibitors of PAX8 transcriptional activity in RMG-I cells | RMG-I TPO-luciferase reporter, SteadyGlo, 24 h | AID 652154 | hit rate 1.2% among 360,000 | inhibition, % at 12.6 µM;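 active = mean replicate inhibition at least 60% with every replicate also reaching 60%; inconclusive = only one of the two criteria is met; inactive = mean below 60% and not all replicates reaching 60%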;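 note: luciferase light reporting Pax8 driven TPO promoter activity; plate controls were median of neutral control wells for no effect and mitoxantrone controls for full effect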
EWS-Fli inh: blocks EWS/Fli oncoprotein-driven transcription. A673 NR0B1-luciferase reporter, viability-normalised. inhibition, % at 12.6 µM. hit rate 0.67% among 350,000. AID 651661;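 active = mean inhibition of at least 50% after viability correction, with every replicate also passing that limit; inconclusive = mean reaches 50% but only one of two replicates passes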;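 note: firefly luciferase signal divided by Alamar Blue viability fluorescence both relative to DMSO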
An asterisk follows results filed as active; [ ] = remark or other dose.

Screening CCN(CC)CCNC(=O)c1ccc2c(c1NCCO)C(=O)c1ccccc1C2=O returned F508del corr -2, FXN GAA850 act -7, Env fusion inh -35, PAX8 inh HTS 69* and EWS-Fli inh -25.
COc1ccc(/C=C/C(=O)c2ccc([N+](=O)[O-])o2)cc1OC was read as F508del corr 2, Env fusion inh -143, PAX8 inh HTS 112* and EWS-Fli inh 62*.
Screening C[C@H]1CN([C@@H](C)CO)C(=O)Cc2cc(NC(=O)CCC(F)(F)F)ccc2O[C@H]1CN(C)Cc1ccc2c(c1)OCO2 returned F508del corr 1, Env fusion inh -18[16.7 µM], PAX8 inh HTS 63* and EWS-Fli inh -10.
For O=C(Nc1ccc(F)cc1F)c1cccc(C(=O)Nc2ccc(F)cc2F)n1 the results were F508del corr -2, FXN GAA850 act 2, Env fusion inh 58*, PAX8 inh HTS -3 and EWS-Fli inh -1.
For C/C=C/c1ccc2c(c1)O[C@H](CN(C)C(=O)Cc1ccccc1)[C@@H](C)CN([C@@H](C)CO)S2(=O)=O the results were F508del corr 4, Env fusion inh inconclusive and EWS-Fli inh 23.
`CC(=O)N1[C@@H]2Cn3c(ccc(-c4ccccc4)c3=O)[C@H]1[C@@H](C(=O)N1CCN(C)CC1)[C@@H]2CO` gave F508del corr 0, PAX8 inh HTS 3 and EWS-Fli inh -7.
For C[C@H](CO)N1C[C@H](C)[C@@H](CN(C)Cc2ccc(C(F)(F)F)cc2)OCCCC[C@H](C)Oc2ccc(NC(=O)c3ccccc3)cc2C1=O the results were F508del corr 0, Env fusion inh 3[16.7 µM], PAX8 inh HTS 67* and EWS-Fli inh 35.
`COc1ccc(S(=O)(=O)Nc2ccc3c(c2)C(=O)N([C@H](C)CO)C[C@@H](C)[C@@H](CN(C)Cc2ccncc2)OCCCC[C@@H](C)O3)cc1` gave F508del corr 1, Env fusion inh 25[16.7 µM], PAX8 inh HTS -23 and EWS-Fli inh -9.
`COc1ccccc1N(C)S(=O)(=O)c1ccc(C(=O)Nc2ncc(C)s2)cc1` gave F508del corr 5, FXN GAA850 act -2, Env fusion inh 3, PAX8 inh HTS 16 and EWS-Fli inh 1.
For O=C(N[C@H](Cc1ccccc1)C(=O)N1CCN(Cc2ccccn2)CC1)[C@H]1O[C@@H](n2ccc(=O)[nH]c2=O)[C@H](O)[C@@H]1O the results were F508del corr -1, Env fusion inh inconclusive, PAX8 inh HTS -6 and EWS-Fli inh -11.
CCCC#Cc1ccc([C@@H]2[C@H](CO)N3CCCCN(S(=O)(=O)Cc4ccccc4)C[C@@H]23)cc1 was read as F508del corr -6, PAX8 inh HTS 117* and EWS-Fli inh 59*.
For COc1ccc(CN(C)C[C@@H]2OCCCC[C@@H](C)Oc3ccc(NS(C)(=O)=O)cc3C(=O)N([C@@H](C)CO)C[C@@H]2C)cc1 the results were F508del corr 2, Env fusion inh -18[16.7 µM], PAX8 inh HTS 44 and EWS-Fli inh -1.
Screening Cc1ccc(CN(C)C[C@H]2OCc3cn(nn3)CCCC(=O)N([C@H](C)CO)C[C@@H]2C)cc1 returned F508del corr -1, PAX8 inh HTS -7 and EWS-Fli inh 8.
Screening CN1C(=O)c2cc(NC(=O)Nc3ccc(F)cc3)ccc2OC[C@H]2O[C@@H](CC(=O)NC3CCC3)CC[C@H]21 returned F508del corr 2, PAX8 inh HTS 62* and EWS-Fli inh -4.
Cn1nnnc1Sc1ncnc2scc(Br)c12 was read as F508del corr -3, FXN GAA850 act -3, Env fusion inh -8, PAX8 inh HTS 56 and EWS-Fli inh -2.
`C[C@@H]1CN([C@@H](C)CO)C(=O)c2cc(NC(=O)Nc3ccc(C(F)(F)F)cc3)ccc2O[C@@H](C)CCCCO[C@@H]1CN(C)Cc1ccc(C(F)(F)F)cc1` gave F508del corr 0, Env fusion inh 0[16.7 µM], PAX8 inh HTS -21 and EWS-Fli inh -7.
`Cc1ccc2c(c1)[C@H]1[C@H](CO2)[C@H](c2ccccc2)[C@]2(C)C(=O)N(Cc3ccc(F)cc3)CC(=O)N12` gave F508del corr 2, FXN GAA850 act 4, Env fusion inh 62*, PAX8 inh HTS 8 and EWS-Fli inh -9.
For CCOC(=O)C1=C(CC)Nc2ccccc2N=C1NC(=O)Nc1ccc(Cl)c(Cl)c1 the results were FXN GAA850 act -2, Env fusion inh 114* and PAX8 inh HTS 62*.
C/C(=N\NC(=O)c1ccc(N2CCCC2=O)cc1)c1ccccc1 was read as F508del corr 0, FXN GAA850 act -1, Env fusion inh -18, PAX8 inh HTS -21 and EWS-Fli inh -21.
For Cc1cccc(NC(=O)c2ccccc2NC(=O)C2CCCCC2)c1C the results were F508del corr 8.1*, FXN GAA850 act 1 and EWS-Fli inh 10.
CCOc1ccc(-n2c(-c3ccc(Br)cc3)c[n+]3c2CCCCC3)cc1 was read as F508del corr 0, FXN GAA850 act -1, Env fusion inh 38, PAX8 inh HTS 95* and EWS-Fli inh 35.
`C[C@H](NC(=O)C[C@H]1CC[C@@H]2[C@@H](COc3ccc(NS(=O)(=O)c4ccc(Cl)cc4)cc3C(=O)N2C)O1)c1ccccc1` gave F508del corr 0, Env fusion inh -18[16.7 µM], PAX8 inh HTS 8 and EWS-Fli inh 7.
`C[C@H]1CN([C@@H](C)CO)C(=O)c2ccccc2-c2ccccc2CO[C@@H]1CN(C)C(=O)Nc1cccc(C(F)(F)F)c1` gave F508del corr -3, Env fusion inh 59*[16.7 µM], PAX8 inh HTS 14 and EWS-Fli inh 9.
For COc1ccc(S(=O)(=O)Nc2ccc3c(c2)C(=O)N([C@H](C)CO)C[C@@H](C)[C@H](CN(C)S(=O)(=O)c2ccc(Cl)cc2)OCCCC[C@H](C)O3)cc1 the results were F508del corr -4, Env fusion inh 17[16.7 µM], PAX8 inh HTS 83* and EWS-Fli inh 17.
COc1ccc(C)cc1NC(=O)C(OC(=O)c1cnccn1)c1ccccc1 (stereo not drawn) was read as F508del corr 0, FXN GAA850 act 2, Env fusion inh -50, PAX8 inh HTS -1 and EWS-Fli inh 3.
Screening CN1C(=O)c2cc(NC(=O)Nc3ccc(F)cc3)ccc2OC[C@@H]2O[C@@H](CC(=O)NC3CCC3)CC[C@@H]21 returned F508del corr 1, PAX8 inh HTS 50 and EWS-Fli inh 3.
Screening CN(C)C(=O)C[C@H]1C[C@@H]2c3cc(NC(=O)c4ccc5c(c4)OCO5)ccc3O[C@@H]2[C@H](CO)O1 returned F508del corr -4 and EWS-Fli inh -8.
CC(C)C[C@H]1CNC(=S)N1C[C@H]1CCCN1C[C@H](Cc1ccc(O)cc1)N1C[C@H](Cc2ccc(O)cc2)N(CC2CCCCCC2)C1=S was read as F508del corr 2, Env fusion inh 2, PAX8 inh HTS 73* and EWS-Fli inh 22.
For O=C1CN(S(=O)(=O)Cc2ccccc2)C[C@@H]2[C@@H](c3ccc(C#Cc4ccc(F)cc4)cc3)[C@H](CO)N12 the results were F508del corr 3, PAX8 inh HTS 53 and EWS-Fli inh -6.
Screening CS(=O)(=O)c1ccc(C(=O)OCC(=O)NCc2cccs2)cc1[N+](=O)[O-] returned F508del corr 1, FXN GAA850 act 8.8*, Env fusion inh 4, PAX8 inh HTS 101* and EWS-Fli inh 8.
